Measured values published in PubChem BioAssay AID1645855 (Buhrlage Lab, Dana-Farber Cancer Institute and Novartis …, 2021).
The campaign covered roughly 47,000 compounds. About 3,100 (6.6%) were called active. The list comes from a sample in which actives are over-represented; it also holds similar structures and randomly drawn compounds. Unmarked numbers belong to inactive results. Cut-off read from the data, not from the text of the source: active = inhibition above about 30%; inactive = the rest.

Target: Ubiquitin carboxyl-terminal hydrolase 17-like protein 5 (Homo sapiens) (UniProt A8MUK1)
Sequence (A8MUK1 whole entry, looked up): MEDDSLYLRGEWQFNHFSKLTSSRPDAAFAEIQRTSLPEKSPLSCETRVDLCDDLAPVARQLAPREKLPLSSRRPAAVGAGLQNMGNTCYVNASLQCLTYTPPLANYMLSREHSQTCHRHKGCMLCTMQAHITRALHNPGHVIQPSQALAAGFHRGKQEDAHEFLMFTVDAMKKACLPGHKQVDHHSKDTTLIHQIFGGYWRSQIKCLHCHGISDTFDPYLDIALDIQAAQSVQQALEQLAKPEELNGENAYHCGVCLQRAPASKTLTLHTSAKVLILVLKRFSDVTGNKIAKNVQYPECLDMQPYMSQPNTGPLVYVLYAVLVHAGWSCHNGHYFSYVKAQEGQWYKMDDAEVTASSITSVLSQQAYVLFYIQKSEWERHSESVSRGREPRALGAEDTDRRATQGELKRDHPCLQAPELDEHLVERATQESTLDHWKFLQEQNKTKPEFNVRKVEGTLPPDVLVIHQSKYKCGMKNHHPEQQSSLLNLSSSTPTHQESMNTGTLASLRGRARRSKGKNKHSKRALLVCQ
Assay: blocks human USP17 ubiquitin-rhodamine cleavage (AID 1645855)
Conditions: purified USP17, Ub-rhodamine cleavage fluorescence, 3 h; at 50 µM; active compounds read high

| SMILES | inhibition |
| --- | --- |
| COc1cccc(NC(=O)COC(=O)c2ccc(OC)c(S(=O)(=O)Nc3cc(Cl)c(OC)cc3OC)c2)c1 | 3.55% |
| COc1ccc(-c2nc3c(c(=O)c4ccccc4n3C)c(=O)n2CCc2ccc(OC)c(OC)c2)cc1 | 7.74% |
| Cc1ccc(CC(=O)N2CCN(C(=O)c3cc(-c4ccccn4)n[nH]3)CC2)cc1 | -21.8% |
| COc1ccc(N2CCN(Cc3cc(=O)oc4cc(O)ccc34)CC2)cc1 | 4.8% |
| O=C(c1cc(Cl)ccc1F)N1CCC(c2nc(C3CC3)n[nH]2)CC1 | -2.96% |
| Cc1noc(-c2cccn(Cc3cc(F)ccc3F)c2=O)n1 | 5.57% |
| O=C(COc1ccccc1)NCCc1nc2ccccc2[nH]1 | 18.3% |
| Cc1c(N2CCN(S(=O)(=O)c3ccc(C(C)C)cc3)CC2)c(=O)n(C)c(=O)n1C | -2.36% |
| Cc1ccc(CS(=O)(=O)c2cn(CC(=O)N3CCCCC3)c3ccccc23)cc1 | -20.5% |
| COc1ccc(Cn2cc(-c3nc(C4CC4)no3)ccc2=O)cc1F | -5.47% |
| O=C(CSc1ncnc2c1oc1ccccc12)NC1CCCC1 | 61.3% (active) |
| CNc1nc2c(c(=O)n1-c1ccccc1)CN(C(=O)c1ccc3ccccc3c1)CC2 | 1.41% |
| Cc1cccc(N2CC(C)Cn3c2nc2c3c(=O)n(CC(=O)OCc3ccccc3)c(=O)n2C)c1 (stereo not given) | -3.33% |
| CC(=O)N[C@@]12CN(C)CC[C@@H]1[C@@H](c1ccccc1)N(CC(=O)Nc1ccc(F)cc1)C2 | -2.8% |
| COc1ccc(-c2[nH]c3ccccc3c2SCCNC(=O)c2ccc(S(=O)(=O)N3CCOCC3)cc2)cc1 | 56.7% (active) |
| CCCc1cc(=O)oc2cc(OCC(=O)NCc3ccc(OC)cc3)ccc12 | 30.6% (active) |
| CCC(C(=O)Nc1cc(=O)[nH]c2nc(CCc3ccccc3)nn12)c1ccccc1 (stereo not given) | 2.97% |
| CC1(C)Cc2c(c(-c3ccco3)nc3sc4c(SCCCc5ccccc5)ncnc4c23)CO1 | 69.7% (active) |
| COc1ccccc1CC(=O)Nc1cc(S(=O)(=O)N2CCOCC2)ccc1N1CCN(C)CC1 | -26.7% |
| Cn1nccc1-c1cccc(-c2noc(-c3ccoc3)n2)c1 | -3.53% |
| CC(C)NC(=O)N1CCCN(C2CCN(Cc3ccccc3)C2=O)CC1 (stereo not given) | -36.9% |
| COc1c(O)c2c(=O)cc(OC)c3c4c(OC)cc(=O)c5c(O)c(OC)c(CC(C)OC(=O)c6ccccc6)c(c(c1CC(C)OC(=O)Oc1ccc(O)cc1)c23)c54 (stereo not given) | 39.4% (active) |
| CCOc1ccc(NC(=S)Nc2ccc(Cc3ccncc3)cc2)cc1 | 7.13% |

| SMILES | inhibition |
| --- | --- |
| CCCOc1ccc(-c2csc3ncn(CCc4ccccc4)c(=O)c23)cc1 | 13.1% |
| CC1(C)Cc2cccc(OCC(=O)NCC(F)(F)F)c2O1 | 4.4% |
| OCc1cc2c([nH]c3ccccc32)c([C@@H](O)CO)n1 | -4.94% |
| Cc1cc(-c2cncnc2-c2ccc(CNC(=O)Cc3ccccc3C)cc2)on1 | 18.8% |
| CCc1nc(=O)c2ccccc2n1C1=CCN(Cc2cn(C)nc2C)CC1 | 4.86% |
| CCOc1ccc(-c2noc(-c3nn(-c4cccc(OC)c4)ccc3=O)n2)cc1 | 72.3% (active) |
| CCS(=O)(=O)Nc1cc(S(=O)(=O)Nc2cc(Cl)ccc2Cl)ccc1N1CCOCC1 | -13% |
| COc1ccc(-c2noc(CN(C3CCCCC3)S(=O)(=O)c3ccc(OC)cc3)n2)cc1 | 4.09% |
| O=c1c2[nH]c3ccc(Cl)cc3c2ncn1Cc1cccnc1 | -5.96% |
| COc1cccc(NC(=O)Cn2c(C)cc(C)c2-c2nc(C(C)C)no2)c1 | -2.06% |
| COc1ccc(C(=O)NCC(=O)Nc2nc3ccccc3[nH]2)c(C)c1 | 46.9% (active) |
| O=C(CCCC1=NS(=O)(=O)c2ccccc2N1)Nc1ccc(C(=O)O)cc1 | 25.1% |
| COc1ccc(-c2cc(=O)oc3c(C)c(OCc4ccccc4F)ccc23)cc1 | 49.1% (active) |
| CC(=O)c1ccc(N2CCN(C(=O)c3ccc4noc(-c5ccccc5)c4c3)CC2)cc1 | -0.00315% |
| COc1cccc(NC(=O)C2Cc3ccccc3N2C(=O)c2ccccc2)c1 (stereo not given) | 57.8% (active) |
| CCc1cccc(C)c1NC(=O)Cn1nc2ccc(C(=O)NCc3ccccc3)cn2c1=O | 16.4% |
| CC(=O)NC(Cc1ccccc1C)C(=O)NC1CCN(C(=O)Nc2cccc(C)c2)CC1 (stereo not given) | 1.56% |
| CN(C)C(=O)c1cccnc1-c1nc2ccccc2s1 | 9.06% |
| CCCCCCSc1ncnc2c1sc1nc(-c3ccccc3)c3c(c12)CC(C)(C)OC3 | 3.28% |
| CCCNC(=O)c1ccc(Nc2cc(C)nc3nc(-c4cccnc4)nn23)cc1 | 7.85% |
| COc1cc(C2CC(=O)c3cnc(N4CCc5ccccc5C4)nc3C2)cc(OC)c1OC (stereo not given) | 7.46% |
| CCCc1nc2sc3c(N4CCC(C)CC4)ncnc3c2c2c1CCC2 | -14.3% |
